Data published in ChEMBL document CHEMBL1157539, “Thousands of chemical starting points for antimalarial lead identification” (Nature, 2010).

Experiments:
Assay type in all cases: functional
Plasmodium falciparum [1] = experiment: GSK_TCMDC: Inhibition of Plasmodium falciparum 3D7 in whole red blood cells, using parasite LDH activity as an index of growth. Test compounds present at 2uM
Plasmodium falciparum [2] = experiment: GSK_TCMDC: Inhibition of Plasmodium falciparum Dd2 in whole red blood cells, using parasite LDH activity as an index of growth. Test compounds present at 2uM
HepG2 = experiment: GSK_TCMDC: Percent inhibition of human HepG2 cell line. Test compounds present at 10uM.

SMILES | Inhibition (Plasmodium falciparum [1]) [%] | Inhibition (Plasmodium falciparum [2]) [%] | Inhibition (HepG2) [%]
CN(C)CCCOc1cccc(NC(=O)Nc2ccc(-c3ccccc3)cc2)c1.O=C(O)C(F)(F)F | 91 | 14 | 9
Cc1c(C2CCN(CCCCNC(=O)c3ccc(-c4ccc(C#N)cc4)cc3)CC2)c2ccccc2n1CCO | 96 | 99 | 28
Cc1noc(C)c1C(=O)N1CCc2cc3nccc(N4CCN5CCC[C@H]5C4)c3cc21 | 93 | 9 | 7
CCCCC(=O)Nc1ccc(Nc2nc(C)cc(N3CCCC3)n2)cc1 | 100 | 67 | 38
Clc1ccccc1/C=C/c1cncnc1Nc1ccc2[nH]c(Cc3ccccc3)nc2c1 | 96 | 26 | 4
Cc1cc(Nc2ccc3c(c2)CCC3)n2ncnc2n1 | 86 | 48 | 4
O=C(NCCCCN1CCC(c2ccc3ccccc3c2O)CC1)c1ccc(NC(=O)c2ccc(Cl)cc2)cc1 | 100 | 89 | 34
CC1CNC(c2cccc(NC(=O)Nc3cccc(C4=NC(C)CN4)c3)c2)=N1.Cl (stereo unspecified) | 94 | 98 | 7
Nc1nc(-c2ccccn2)nc(-n2nc(-c3cccc(C(F)(F)F)c3)cc2N)n1.O=C(O)C(F)(F)F | 87 | 74 | 14
CCOc1c(Br)cc(C)cc1CNCCCNc1nc2ccccc2[nH]1.Cl | 93 | 5 | 24
O=C(C=Cc1cn(-c2ccccc2)nc1-c1cccs1)N1CCN(c2ccncc2)CC1 | 100 | 61 | 31
CCN(CC)CCCOC(=O)c1ccc2c(c1)-c1ccc(C(=O)OCCCN(CC)CC)c3cccc-2c13.Cl | 98 | 96 | 22
O=C(Nc1cccc(CN2CCCN(Cc3cccc(O)c3)CC2)c1)c1ccc(-c2ccccc2)cc1.O=C(O)C(F)(F)F | 100 | 66 | 28
CC[C@H](NC(=O)c1c(CCCN2CCN(c3ccccc3)CC2)c(-c2ccccc2)nc2cc(O)ccc12)c1ccccc1 | 96 | 97 | 12
CCNC(=O)c1cc(S(=O)(=O)N2CCN(c3ccccn3)CC2)cs1 | 97 | 94 | 7
COc1ccc(NC(=O)/C=C/c2ccc(-c3ccc(-c4noc(C)n4)cc3)cc2)cc1OCCN(C)C.O=C(O)C(=O)O | 81 | 31 | 14
COc1cc2ncnc(Nc3ccc(OCc4ccccc4Br)c(Cl)c3)c2cc1OC.Cl | 96 | 6 | 25
O=c1cc(NCCCNCc2cccc(SC(F)(F)F)c2)[nH]c2ccccc12 | 100 | 94 | 0
Cc1n[nH]c2ccc(-c3cc(OC[C@@H](N)Cc4ccccc4)cnc3-c3ccccc3OCc3cccc(F)c3)cc12.O=C(O)C(F)(F)F | 91 | 91 | 55
CN(CC(=O)Nc1cc(C(F)(F)F)ccc1-n1cncn1)Cc1nc2ccccc2s1 | 87 | 64 | 3
Clc1cccc(Nc2ccc3c(N4CCCCC4)ncnc3n2)c1 | 97 | 93 | 54

SMILES | Inhibition (Plasmodium falciparum [1]) [%] | Inhibition (Plasmodium falciparum [2]) [%] | Inhibition (HepG2) [%]
Cc1cccc2nc(-c3ccc(-c4ccc(NC(=O)c5cncn5C)cc4)s3)[nH]c12 | 100 | 30 | 49
CN1CCC(Oc2ccc(CN3CC[C@H](NC(=O)c4ccc(Cl)c(Cl)c4)C3)c3ccccc23)C1.O=C(O)C(F)(F)F (stereo partly specified) | 100 | 82 | 52
CCC(C)(C)c1ccc(Oc2ccc(NC(=O)Nc3ccc(Cl)c(Cl)c3)cc2)cc1 | 98 | 97 | 13
Fc1cccc(COc2ccc(Nc3ncnc4sc(C#CC5CCCCN5)cc34)cc2Cl)c1.O=C(O)C(F)(F)F (stereo unspecified) | 100 | 100 | 30
N#Cc1cnc(Nc2ccc(Oc3ccccc3)cc2)nc1Nc1cccc(S(N)(=O)=O)c1 | 96 | 86 | 74
CC(C)c1ccc(NC(S)=NN=Cc2ccccn2)cc1 | 100 | 98 | 47
COc1ccc(-c2onc(C(F)(F)F)c2-c2cc3ccccc3o2)c(O)c1 | 93 | 15 | 6
CN1CCC(C(=O)Nc2ccc(-c3cccc(-c4nc5cc(F)ccc5[nH]4)c3)cc2)CC1 | 100 | 5 | 19
N#C/N=C(\NCCCCCCCCN/C(=N\C#N)NCCSCc1csc(N=C(N)N)n1)NCCCSc1csc(N=C(N)N)n1 | 91 | 24 | 0
COc1ccc2nccc([C@@H](O)CN3CCC(NCc4nc5cc(F)cc(F)c5[nH]4)CC3)c2c1.O=C(O)C(=O)O | 99 | 64 | 19
Clc1ccc(CNCCCCCCNCc2ccc(Cl)cc2)cc1.O=C(O)c1ccc2ccccc2c1O | 96 | 28 | 53
Cc1ccc(NC(=O)c2nc(N3CCN(c4ccncc4)CC3)ccc2Cl)cc1F.O=C(O)C(F)(F)F | 100 | 57 | 51
CC(=O)Nc1ccc(Cl)c(Cl)c1 | 95 | 98 | 5
Fc1ccc2[nH]c(-c3cccc(-c4ccc(CNCCN5CCNCC5)cc4)c3)nc2c1.O=C(O)C(F)(F)F | 90 | 0 | 9
O=C(NC1CC1)c1cnc(N2CCCC(c3ccccc3)C2)c(Cl)c1.O=C(O)C(F)(F)F (stereo unspecified) | 95 | 94 | 6
O=C(NC1CC1)c1cnc(N2CCN(Cc3c(F)cccc3Cl)CC2)c(Cl)c1.O=C(O)C(F)(F)F | 93 | 93 | 0
N#CC(CC(=O)c1ccc(Cl)cc1)c1cccc(F)c1 (stereo unspecified) | 97 | 4 | 5
CC(C)C[C@H](Nc1ccnc(NCC2CCCCC2)n1)C(=O)Nc1ccccc1.O=C(O)C(F)(F)F | 87 | 42 | 6
NC1CCN(c2nc(NCCCc3ccc(O)cc3)nc(NCc3ccccc3-c3ccc(C(F)(F)F)cc3)n2)CC1.O=C(O)C(F)(F)F | 100 | 88 | 15
Cl.Nc1cc(C(F)(F)F)ccc1Cl | 97 | 0 | 8
Cc1cnc(C(=O)Nc2ccc(-c3cccc(-c4nc5ccccc5[nH]4)c3)cc2)cn1 | 93 | 8 | 77

SMILES | Inhibition (Plasmodium falciparum [1]) [%] | Inhibition (Plasmodium falciparum [2]) [%] | Inhibition (HepG2) [%]
COc1cc(Nc2ncc3c(C)nc(-c4cccc(Nc5ccc(CN6CCS(=O)(=O)CC6)cc5)c4)n3n2)cc(OC)c1OC | 90 | 79 | 2
CC(C)(C)C(=O)Nc1c(-c2cc(=O)oc3cc4c(cc23)CCC4)oc2ccccc12 | 100 | 100 | 0
Cc1nc(N)nc(N)c1CCCOc1cccc(Cl)c1 | 96 | 0 | 16
CCOc1ccc(-c2noc(-c3c[nH]c4ccccc4c3=O)n2)cc1 | 99 | 93 | 0
Cc1noc(C)c1-c1ccc2c(Nc3ccc(C(F)(F)F)cc3)c(C(N)=O)cnc2c1.Cl | 100 | 95 | 1
Cc1cccc(NC(=O)NCc2ccccc2)n1 | 97 | 2 | 14
CC(=O)N1N=C(c2cccs2)Sc2c1nc(-c1ccc(Cl)cc1)n2C(C)=O | 99 | 93 | 3
Oc1cccc(CNCCCN(Cc2ccccc2)c2ccccc2)c1 | 99 | 97 | 7
Cc1cccc2nc(-c3ccc(-c4ccc(NC(=O)NCc5cccc(F)c5)cc4)s3)[nH]c12 | 100 | 43 | 70
Cc1cc(N/N=C/c2ccccc2[N+](=O)[O-])c2cccc(C)c2n1 | 99 | 100 | 0
Cc1[nH]c(C)c(-c2ccc(OCc3ccc(F)cc3)cc2)c(=O)c1Cl | 95 | 96 | 0
CS(=O)(=O)N1CC2(CCN(CCC(NC(=O)/C=C/c3ccccc3)c3ccc(Cl)c(Cl)c3)CC2)c2ccccc21 (stereo unspecified) | 97 | 55 | 18
CC=CC(=O)N1CCN(c2nccc(-c3ccc(C(C)(C)C)cc3)n2)CC1 | 95 | 70 | 20
Cc1ccc(Oc2ncccc2C(=O)Nc2cccc3cccnc23)c(C)c1 | 99 | 76 | 0
CC(CN1CCN(C)CC1)C(=O)Nc1ccc(-c2ccc(-c3nc4cc(C(F)(F)F)ccc4[nH]3)cc2)cc1 (stereo unspecified) | 100 | 100 | 19
O=C(NC1CCCCC1)N(Cc1cccc(-c2ccc(CNCCc3ccccc3)cc2)c1)C1CCN(Cc2ccccc2)CC1.O=C(O)C(F)(F)F | 93 | 93 | 61
CCOC(=O)c1ccc(NC(=O)NCCCC2CCCN(CCCCCNC(=O)/C=C/c3ccc(Cl)c(Cl)c3)C2)cc1 (stereo unspecified) | 96 | 30 | 14
Cc1cc2nc(-c3ccc(C(=O)NCc4ccc(C(C)(C)C)cc4)cc3)[nH]c2cc1C | 100 | 59 | 3
CCN(CC)CCN(Cc1ccc(-c2ccc(C(F)(F)F)cc2)cc1)C(=O)Cn1c(CCc2cccc(F)c2F)c(C)c(=O)c2ccccc21.O=C(O)C(O)C(O)C(=O)O | 87 | 52 | 61
O=C(NC1CC1)c1ccc(N2CCC(Cc3ccccc3)CC2)nc1.O=C(O)C(F)(F)F | 95 | 92 | 13
